Reference: publication PMC7819943, “Rice protein-binding microarrays: a tool to detect cis-acting elements near promoter regions in rice”
Over roughly 68,000 sequences, “fluorescence intensity (a.u.)” has its median near 9,100; the highest 2% begin near 16,000. What follows is part of a selection rich in the highest values, with near analogues and random picks from the rest.

biological target: OsWRKY34 (Oryza sativa, UniProt Q0JBA9 1-250); test: protein-binding microarray (RPBM); PBS, 2% BSA, 51.3 ng/ul salmon testes DNA, 50 uM zinc acetate, 200 nM TF, 25 C, 1 h; high values mean tight binding; conditions: protein: recombinant; tags: N-terminal polyhistidine and DsRed monomer fusion (pET32a); label: CyDye5-dUTP incorporated in the synthesized complementary strand; 3' TTTTT single-stranded linker to array surface; dsDNA, one strand shown
Summary of the method: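 Polyhistidine-tagged DsRed fusions of transcription factors, joined at the N-terminus, were expressed in E. coli BL21-CodonPlus and isolated on Ni–NTA. They were incubated at 200 nM for 1 h at 25 °C on a custom Agilent array, double-stranded and BSA-blocked, in PBS with 2% BSA, salmon testes DNA and 50 µM zinc acetate. The binding signal is per-feature fluorescence intensity (arbitrary units) read on an Axon 4000B scanner after washing.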

Chain of OsWRKY34 (Q0JBA9 entry or part of it): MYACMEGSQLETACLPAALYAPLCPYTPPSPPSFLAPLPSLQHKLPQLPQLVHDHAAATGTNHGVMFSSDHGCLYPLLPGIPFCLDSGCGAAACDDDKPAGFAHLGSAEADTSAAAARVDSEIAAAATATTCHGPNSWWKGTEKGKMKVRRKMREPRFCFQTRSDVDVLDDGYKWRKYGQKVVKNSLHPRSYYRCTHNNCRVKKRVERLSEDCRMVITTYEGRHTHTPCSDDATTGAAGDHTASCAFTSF

| Sequence | binding signal |
| --- | --- |
| GAGATGGAGGTGGAGGTGGTGGAGGGGACGACGATGGTGGCGGAGTCACCTAGTGCAG | 9610 fluorescence intensity (a.u.) |
| GCATTGGTTGGTGGTTTGGTGACGGCTTCGTTGTAGGCCTCGGAGTCACCTAGTGCAG | 9760 fluorescence intensity (a.u.) |
| CTCGAGCGGCGGTGGGGATGGGGATGGGGCGGCGGCGACGCGGAGTCACCTAGTGCAG | 17000 fluorescence intensity (a.u.) |
| TGCCGCTGCCGCCGTGTGCCCGAGCGAGCCCACGCCCACACGGAGTCACCTAGTGCAG | 8340 fluorescence intensity (a.u.) |
| TTCACCACCACCGCCACGGCCTCTGCCTCTCGCTCTCTCTCGGAGTCACCTAGTGCAG | 10200 fluorescence intensity (a.u.) |
| GGTGACGGCTGGTGTGGGTGTAGGGTGGCCGCGCGGTACGCGGAGTCACCTAGTGCAG | 9460 fluorescence intensity (a.u.) |
| TGACGTTTGACCAAAGTTTTCTTCAATTTTTCAGAAATGGCGGAGTCACCTAGTGCAG | 9900 fluorescence intensity (a.u.) |
| GATCAAACGTTGGTTAAAAAGTCAACGGCGTCATACATTACGGAGTCACCTAGTGCAG | 10700 fluorescence intensity (a.u.) |
| GCTGACATAATTGCTTGTTGGGATTCTTGGGAGGAAATGGCGGAGTCACCTAGTGCAG | 8330 fluorescence intensity (a.u.) |
| TACGCGTTATTTGTTTTTCGCAGCGTTTCCTTTTTTTTTTCGGAGTCACCTAGTGCAG | 9540 fluorescence intensity (a.u.) |
| AAGAAATCTTCCCTGTCCTACCTTTTCTTCTCACTGTATGCGGAGTCACCTAGTGCAG | 8860 fluorescence intensity (a.u.) |
| ATTTTGGTACTACTCTATATTTTAGTTTGCAGCTTGTGCTCGGAGTCACCTAGTGCAG | 10600 fluorescence intensity (a.u.) |
| GGCTAGGTTGTGCGCGCCCTTCTCGATGTAGCAATAGCAACGGAGTCACCTAGTGCAG | 8520 fluorescence intensity (a.u.) |
| GCCTCGATCGCGGCGGTGGCGGTGGGGAGGGGAGCGCACCCGGAGTCACCTAGTGCAG | 19000 fluorescence intensity (a.u.) |
| GGAGGAGGAGGTGGTGGTGGTGGTGAAGCCGCGGAGGTGCCGGAGTCACCTAGTGCAG | 18000 fluorescence intensity (a.u.) |
| CAACATCTTCTTTAGTTGCTCACACTTTTTCTTAGAATCACGGAGTCACCTAGTGCAG | 8340 fluorescence intensity (a.u.) |
| TTCTCTTGCTTCCTTTTTGGTCATTTGAGATAGCTTTATCCGGAGTCACCTAGTGCAG | 10300 fluorescence intensity (a.u.) |
| TTAATACTTACTACTTGTCTGCTTTGAGTTTTTTGTTTAACGGAGTCACCTAGTGCAG | 9060 fluorescence intensity (a.u.) |
| TTTGACGCCGTTGACTTTTTTAAAAATGTTTGACCGTTCACGGAGTCACCTAGTGCAG | 25100 fluorescence intensity (a.u.) |
| TTTCCCTGATCCTTTTCCTAACCCAGTGGCAGGCATCTTTCGGAGTCACCTAGTGCAG | 9990 fluorescence intensity (a.u.) |
| GCTCACCTAACCCATTCACGTGGCGCCAAACCCTCAGGGGCGGAGTCACCTAGTGCAG | 8250 fluorescence intensity (a.u.) |
| CTCTTTTCTTTCTTTTCTTTTCCTTTCTTTTTCCTTTCTTCGGAGTCACCTAGTGCAG | 8540 fluorescence intensity (a.u.) |
| AGTACATGGGCTTTCCATAATTGGTTTATACGTGGTTATTCGGAGTCACCTAGTGCAG | 8260 fluorescence intensity (a.u.) |
